# Hit rate of the full screen: of about 320,000 compounds, about 1,300 (0.41%) were called active. About 3% were inconclusive and are not listed. No rule for the calls is given here. These entries were drawn from the full list. Measured potencies and affinities stand elsewhere.
# Assay: growth inhibition of non-replicating M. tuberculosis (AID 488890);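 also: plate controls were DMSO cells for no effect and high antibiotic wells for full effect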
# Details: Mycobacterium tuberculosis non-replicating, at 25 µM, stronger effect = higher value
row,SMILES,inhibition [%]
1,CC1=C(C(=O)c2ccccc2)C(c2ccc(N3CCOCC3)cc2)NC(=O)N1 (stereo not given),13.5
2,COc1ccc(OC)c(S(=O)(=O)N2CCCC(C(=O)N3CCOCC3)C2)c1 (stereo not given),-3.68
3,CN1CCN(C(=S)NC(=O)/C=C/c2ccccc2Cl)CC1,-10.3
4,Cc1nc(C(=O)NCC(=O)c2ccc(Cl)cc2)c(C(F)(F)F)o1,75
5,O=C(CCNC(=O)Cn1ccc2ccccc2c1=O)NCc1ccc(F)cc1Cl,-3.09
6,NC(=O)CCC(NS(=O)(=O)c1ccc(Cl)cc1)C(=O)NCc1ccc(Cl)cc1 (stereo not given),0.33
7,Cc1cccc(-n2c(-c3ccc(Br)o3)n[nH]c2=S)c1,-15
8,COc1cc(CNC2CCCC2)cc(Cl)c1OCc1ccccc1F,78.7
9,CCOc1cc(CNCCc2ccc(S(N)(=O)=O)cc2)cc(Cl)c1OCc1ccccc1,73
10,COc1cc(CNC2CCCC2)cc(Br)c1OCC(=O)Nc1ccccc1C,45.5
11,CCOc1cccc(CNCCO)c1OCc1ccc(Cl)cc1Cl,42.6
12,OCCNCc1ccc(OCc2ccc(Cl)cc2Cl)cc1,61.3
13,COc1cc(CNC2CCCCCCC2)cc(Cl)c1OC,9.81
14,CCCCNCc1cc(Br)c(OCC(=O)NCc2ccccc2)c(OC)c1,68.2
15,COc1cc(CNCc2ccccc2)cc(Cl)c1OC,-13.6
16,COc1ccc(-c2n[nH]c(=S)n2-c2ccc(C)cc2C)cc1,-17.9
17,Cc1ccc(S(=O)(=O)CCc2nnc(N)s2)cc1C,4.5
18,Cc1oc(-c2ccccc2F)nc1CSCC(=O)NC1CC1,-0.31
19,Cc1c(CC(=O)O)c(=O)oc2c(C)c(OCc3ccccc3)ccc12,-3.08
20,CCN(CC(=O)Nc1cccc(C(C)=O)c1)S(=O)(=O)c1ccccc1,-4.85
21,O=C(c1cccnc1)N1CCN(S(=O)(=O)c2ccc3ccccc3c2)CC1,9.44
22,CC(NC(=O)CN1C(=O)NC2(CCCC2)C1=O)c1ccc2ccccc2c1 (stereo not given),9.54
23,CCN1CCC(NCCc2ccc(F)cc2)CC1,-11.9

row,SMILES,inhibition [%]
1,CN(C(=O)c1ccc2c(Cl)c3c(nc2c1)CCC3)c1ccccc1,32.3
2,Cc1ccc(N(CC(=O)Nc2c(C)n(C)n(-c3ccccc3)c2=O)S(C)(=O)=O)c(C)c1,-0.1
3,O=P(O)(O)COc1ccccc1P(=O)(c1ccccc1)c1ccccc1,-12.2
4,Cc1noc(C)c1COC(=O)COc1ccc(C#N)cc1,38.3
5,Cc1noc(C)c1COC(=O)COc1cccc2c1OC(C)(C)C2,39.2
6,O=C(Nc1ccc(N2CCN(C(=O)c3cccs3)CC2)c(Cl)c1)c1ccco1,9.48
7,O=C(Nc1ccc(N2CCN(C(=O)c3ccco3)CC2)cc1)c1cccs1,38.8
8,O=C(Nc1cccc(S(=O)(=O)N2CCCCCC2)c1)C1CCC1,-14
9,COC(=O)c1ccc(NC(=O)c2cccc(OC)c2)cc1,27.8
10,CCc1ccc(NC(=O)Nc2cccc(OC)c2)cc1,60.4
11,COc1ccc(OCC(=O)NNC(=O)C(=O)Nc2ccc(C)cc2)cc1,7.2
12,CCc1ccc(NC(=O)COc2cccc(-n3cnnn3)c2)cc1,23.8
13,COc1ccc(NC(=O)C(=O)NNC(=O)COc2ccc(OC)cc2)cc1,6.66
14,COc1ccc(OCC(=O)NNC(=O)C(=O)Nc2ccccc2)cc1,75.3
15,CCCC(c1nnnn1Cc1ccco1)N1CCC(C(N)=O)CC1 (stereo not given),-17.6
16,Cc1ccc(CN2CCSc3ccc(C(=O)NCc4ccccn4)cc32)cc1,29.8
17,CC(=O)Nc1cccc(NC(=O)c2cc(-c3cccnc3)nc3ccc(Cl)cc23)c1,14.7
18,CCc1ccc(N(CC(=O)NCc2ccco2)C(=O)CCC(=O)Nc2ccccn2)cc1,-13.9
19,CCC(C)c1ccc(O)c(NC(=O)c2cccnc2)c1 (stereo not given),5.33
20,CCC(C)c1ccc(O)c(N)c1 (stereo not given),1.15
21,CC(C)CN(C(=O)COC(=O)C1=COCCO1)c1c(N)n(Cc2ccccc2)c(=O)[nH]c1=O,0.83
22,O=C(CC1SC(N2CCOCC2)=NC1=O)Nc1cccc(C(F)(F)F)c1 (stereo not given),9.06
23,COc1cccc(NC(=O)CCN2C(=O)c3ccc([N+](=O)[O-])cc3C2=O)c1,-4.23

row,SMILES,inhibition [%]
1,C=CCN1C(=O)C(CC(=O)Nc2ccccc2)S/C1=N/c1nccs1 (stereo not given),-1.19
2,Cc1cc(=O)[nH]c(N2CCCC2)n1,-4.14
3,Cc1cc(C)n(-c2nnc(C)c(=O)[nH]2)n1,1.82
4,CCc1c(C)nc(SCc2cccnc2)[nH]c1=O,-9.77
5,Cc1nn(-c2cccc3cccnc23)c(=O)c2ccccc12,0.08
6,O=C(Cc1ccc([N+](=O)[O-])cc1)N1CCCCCC1,5.47
7,O=C(c1ccc(Oc2ccc([N+](=O)[O-])cc2)cc1)N1CCCCCC1,65.4
8,Cc1ccccc1NC(=O)c1cccc(S(=O)(=O)N2CCOCC2)c1,-10.8
9,c1csc(CN2CCOCC2)c1,-3.64
10,OC(C#CCN1CCCC1)c1ccccc1 (stereo not given),-3.04
11,COc1cc(C(=S)N2CCN(C(c3ccccc3)c3ccccc3)CC2)cc(OC)c1O,12.6
12,CCCc1cc(=O)oc2c(C)c(OCC(=O)N3CCC[C@@H]3C(=O)O)ccc12,-11.2
13,CCOC(=O)/C(=N\Nc1cc(Cl)ccc1Cl)N1CCN(CC)CC1,46
14,COc1ccc(CN2C(=O)C(O)(CC(=O)c3ccc4c(c3)OCO4)c3ccccc32)cc1OC (stereo not given),12.6
15,Cc1[nH]c2ccccc2c1C(=O)NS(=O)(=O)Nc1ccc(F)cc1,-2.71
16,COc1ccccc1Oc1ccc(NC(=O)Cc2ccccc2)cc1,19.6
17,O=c1[nH][nH]c(=O)n1-c1ccccc1,-3.31
18,O=c1ccc(=O)n(-c2ccccc2)[nH]1,20
19,CCOC(=O)c1cn(Cc2ccccc2)nn1,74.6
20,CCOC(=O)c1cn(Cc2ccc(C)cc2)nn1,75.3
21,CCc1nnc(NC(=O)CSc2nncc(=O)n2N)s1,-12.3
22,Cn1cnnc1SCCNS(=O)(=O)c1ccccc1,2.23
23,CCOC(=O)c1c(C)[nH]c(C(=O)OCC(=O)NCc2ccc(C)cc2)c1C,-10.5

row,SMILES,inhibition [%]
1,C/C(CC(=O)Nc1ccc(N(C)C)cc1)=N\NC(=O)c1ccc(F)cc1,8.75
2,C/C(CC(=O)Nc1ccc(N(C)C)cc1)=N\NC(=O)c1ccc(Cl)cc1,8
3,Cc1cc(C)c(S(=O)(=O)NCC(=O)NCc2ccco2)c(C)c1,0.05
4,COC1C(C)=C(C)C(=O)N1Cc1ccccc1 (stereo not given),-5.86
5,C/C(=N\O)c1cc(Cl)cc(Cl)c1O,19
6,C/C(=N\O)c1ccc(Cl)cc1Cl,1.76
7,CCCCC(=O)N=c1sc2cc(S(C)(=O)=O)ccc2n1C,-0.02
8,O=C(Nc1nnc(-c2ccccc2)o1)c1cc(Cl)sc1Cl,9.95
9,CS(=O)(=O)c1cccc(-c2nnc(NC(=O)c3ccc4ncsc4c3)o2)c1,-2.94
10,O=C(Nc1nnc(-c2ccc(F)cc2)o1)c1cccc([N+](=O)[O-])c1,-8.79
11,CS(=O)(=O)c1ccccc1-c1nnc(NC(=O)c2ccc3ncsc3c2)o1,10.1
12,O=C(Nc1nnc(-c2cccnc2)o1)c1ccccc1Cl,35.5
13,O=C(Nc1ccc(F)cc1)c1cc(Cl)sc1Cl,70.7
14,COC(=O)c1ccc(C(=O)Nc2nnc(-c3cccnc3)o2)cc1,7.58
15,COc1cccc(C(=O)Nc2cccc(-c3nnc(-c4ccccc4)o3)c2)c1,-7.83
16,O=C1CC(N2CCC(c3nc4ccccc4[nH]3)CC2)C(=O)N1c1cccc(F)c1 (stereo not given),20.2
17,CCOC(=O)Cn1c(=NC(=O)CSC(C)=O)sc2cc(F)ccc21,30.8
18,Cc1nc(OCc2c(C)noc2C)c2ccccc2n1,-6.1
19,Brc1ccc(-c2ccccc2)cc1,27.1
20,Cc1ccc(OCC(=O)Nc2ccccc2C(=O)N2CCCC2)cc1,1.03
21,Cc1nnsc1S(=O)c1ccc(Cl)cc1 (stereo not given),-4.16
22,Cc1nnsc1C(=O)Nc1ccc(Cl)cc1,-9.77
23,Cc1cccc(-c2nc3cc([N+](=O)[O-])ccc3o2)c1,4.61

row,SMILES,inhibition [%]
1,COc1ccc(-c2[nH]nc3oc(=O)cc(C)c23)cc1,7.5
2,Cc1nc2ncccn2c1-c1csc(Nc2cccc(C(=O)O)c2)n1,-13.4
3,CC1CCC(NS(=O)(=O)c2cccc3nsnc23)CC1 (stereo not given),0.44
4,CCCCOc1ccc(-c2nnn(CC(=O)Nc3ncc(CC(=O)OCC)s3)n2)cc1,78.8
5,CCC(C(=O)O)n1nnc(-c2ccc(-c3ccc(OC)cc3)cc2)n1 (stereo not given),28
6,COc1cccc(C(=O)/C=C2\NCCc3cc(OC)c(OC)cc32)c1,21.5
7,CCN1CCN(C(=O)N(c2ccccc2)c2ccccc2)CC1,-28.4
8,NC(=O)CC(NC(=O)Cc1cccc2ccccc12)c1ccc(NCCN2CCCCC2)c([N+](=O)[O-])c1 (stereo not given),3.25
9,OC1CCCN(CC(O)COC(c2ccc(F)cc2)c2ccc(F)cc2)C1 (stereo not given),-5
10,OC(COC(c1ccc(F)cc1)c1ccc(F)cc1)CN1CCCC1 (stereo not given),1.01
11,CCOC(=O)C1(CCOc2ccccc2)CCN(Cc2ccc(O)c(Cl)c2)CC1,63.3
12,CN1CCN(NC(=O)c2ccc(Cl)c(S(=O)(=O)Nc3ccc(Cl)cc3)c2)CC1,-0.68
13,CCCN(CC(=O)Nc1ccccc1C)C(=O)c1ccc(C(=O)c2ccccc2)cc1,18.4
14,COc1ccc(C(=O)N2CCNC(=O)C2CC(=O)Nc2cc(Cl)ccc2OC)cc1 (stereo not given),0.76
15,O=C(Cc1ccc(-n2cccc2)cc1)NC1CCCCCC1,19.9
16,CCOC(=O)Cn1cc(/C=C/[N+](=O)[O-])c2ccccc21,72.6
17,CCOC(=O)COc1ccccc1/C=N/O,15
18,CCC(=O)Nc1cccc(NC(=O)c2ccc(Br)cc2)c1,1.37
19,COC(=O)c1cn(NC(=O)c2cccnc2)c(=O)c2ccccc12,-6.97
20,COC(=O)c1cn(NC(=O)c2ccncc2)c(=O)c2ccccc12,14.3
21,CCCCCCCCCCC(=O)NNC(=O)c1c(O)c2ccccc2n(CC)c1=O,-9.98
22,COc1cc(C(=O)NCc2ccc(F)cc2)cc(Cl)c1OC,-11.2
23,CCCCn1c(N)c(N(CCOC)C(=O)CCNC(=O)c2ccc(Cl)cc2)c(=O)[nH]c1=O,-12.2
